Compound activity deposited in PubChem BioAssay by National Center for Advancing Translational Sciences (NCATS).
FMDV antiviral – antivirals against foot and mouth disease virus; FMDV antiviral cell-based qHTS; Potency, µM (titrated, usually from 57.9 µM), without a hit: at the highest dose activity change, negative = inhibition, actives largely listed as inhibitors; actives 1.2% (n = 410,000); AID 1159524; calls by dose curve; tested in HEK293T cells; further: read-out not given here; potency means the concentration at half of the fitted maximal effect; nearly all actives have a fitted effect of over 45% in size
Marburg entry inh – Marburg virus entry inhibition; Marburg virus pseudotyped entry inhibition, cell reporter; Potency, µM (series often up to 37.8 µM), without a hit: top-dose activity change, negative = inhibition, most hits filed as inhibitors; actives 1.8% (n = 300,000); calls by dose curve; tested in HEK293 cells; further: potency means the concentration at half of the fitted maximal effect
LASV entry inh – Lassa virus entry inhibition. actives 1.2% (n = 300,000). Potency, µM (highest dose often 37.9 µM), for the others: top-dose activity change, negative = inhibition, hits mostly inhibitors. Lassa virus pseudotype entry inhibition, cell reporter. AID 540256; calls by dose curve; tested in HEK293 cells; further: potency means the concentration at half of the fitted maximal effect; nearly all actives have a fitted effect of over 50% in size
HCV inh – inhibitors of hepatitis C virus infection | Huh7.5.1 HCVcc-Cre infection, luciferase reporter, 44 h | Potency, µM (doses to about 41.8 µM), for the others: top-dose activity change, negative = inhibition, hits mostly inhibitors | actives 3.4% (n = 340,000); active means well fitted inhibition curve with a large enough effect; inconclusive means small, poorly fitted or top-dose-only effect, or another doubt; inactive means no such curve, though single readings can be large or run the other way; further: potency means the concentration at half of the fitted maximal effect
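HCVcc-Cre virus at an moi near 0.5 was added right after compound to cells cultured 4 h from seeding (1,000 cells/well). Luciferase activity was determined 44 h later, 15 min after substrate addition at RT.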
HCMV inh – blocks human cytomegalovirus replication; activity change, negative = inhibition, % at 57.5 µM; actives 4.5% (n = 410,000); HFF cells, HCMV-luciferase reporter, 72 h; hits give low values; in the data active means activity change below about -60%; inconclusive means no clear call, values can overlap the other calls; inactive means above about -39%
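Two compound doses tested in HFFs infected with HCMV-luciferase, MOI 1 PFU/cell, 72 h at 37C. Lysate luminescence read with OneGlo; data normalized against buffer-only and 10uM Salinomycin inhibitor controls.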
The depositor's hits bear a star; ? = inconclusive; · = not tested or not shown; [ ] = another dose, or the depositor's remark. Shown are actives, neighbours in structure and some others; about 7.9% of the full set was active somewhere. On the % scale 0 is the no-effect control and ±100 the full control effect.

SMILES	FMDV antiviral	Marburg entry inh	LASV entry inh	HCV inh	HCMV inh
COc1ccc(OC)c(NC(=S)N2CCN(c3ccccn3)CC2)c1	15.2%	-2.1%[46.1 µM]	?	23.1%	-27.8
O=c1[nH]c(C2CCCN(S(=O)(=O)c3ccccc3)C2)nc2c1nnn2Cc1cccc(Cl)c1 (stereo not given)	-15.6%	?	?	1.7%	-11.0
Cc1cccc2[nH]c3c(N4CC=C(c5ccc(F)cc5)CC4)ncnc3c12	39.8µM*	11.2µM*	?	12.6µM*	?
CCCNc1nc2c(c(=O)n(C)c(=O)n2C)n1Cc1ccc(F)cc1	?	·	·	11.2µM*	-36.9
O=C(Nc1ccnn1C1CCN(Cc2ccc(OC(F)F)cc2)CC1)C1CCCC1	-25.3%	?	?	22.4µM*	-23.0
CCc1nc(SCC(=O)N2CCCC2)c2ccccc2n1	·	11.1%	-4.8%	?	?
O=C(Nc1ccccc1)OCCOc1ccccc1	17.1%	9.9%	8.1%	12.6µM*	42.3
Cc1nc2ccccc2n1CC(=O)NCc1ccccc1	?	?	-36.4%[14.3 µM]	-17.7%	-78.9*
CC(C)C/C(=N/O)c1cn(C)c2ccccc12	7.6%	?	1.12µM*	-1.9%	36.9
Cc1cnc(C)c(-c2cc(F)cc3c2OC(CNC(=O)CN2CCCC2)C3)n1 (stereo not given)	-1.3%	·	·	·	·
O=C(NC[C@@H]1CCCN2CCCC[C@H]12)c1cnn(-c2nccc(-c3ccco3)n2)c1C1CC1	-9.0%	·	·	·	·
O=C(CCn1c2c(c3ccccc31)CCCC2)NNC(=O)c1ccc(Cl)c([N+](=O)[O-])c1	3.1%	-9.2%	-3.9%	10µM*	-29.1
CCOC(=O)c1cc(CC)sc1NC(=O)CC1Sc2ccc(C(F)(F)F)cc2NC1=O (stereo not given)	-18.5%	?	-0.2%	23.4%	-8.0
CCc1ccc(CN2CCC(n3nccc3NC(=O)c3ccccc3C)CC2)cc1	-11.2%	?	?	14.1µM*	-34.5
Cc1cccn2c(CNC3CCCc4ccccc43)c(C(=O)N3CCCCC3)nc12 (stereo not given)	-17.5%	10µM*	?	-4.9%	-7.5
O=C(O)c1cccc(N/N=C/c2ccc(OC(F)(F)F)cc2)c1	25.1µM*	?	?	14.8%	47.4
C=CCn1cccc(C(=O)Nc2ccc(SC)cc2)c1=O	-10.4%	·	·	?	·
Cc1cc(C)c2c(c1)c1nnc(SCCN3CCCCC3)nc1n2C	-20.5%	?	-8.2%[46.1 µM]	?	59.8
Cc1ccc(C(=O)N/C(=C\c2ccco2)C(=O)N2CCOCC2)cc1C	?	·	·	-9.9%	25.6
COC(=O)[C@]12CCCCC=C1N(Cc1ccccc1)C(=O)[C@H](CC(=O)NCc1cccs1)C2	0.1%	·	·	·	-65.6*
CCC1CN(CCNC(=O)c2cc(C(C)C)nn2C)Cc2cc(OC)ccc2O1 (stereo not given)	-29.5%	·	·	·	·
CC(C)c1ccc(NC(=O)CSc2nc(=O)n(Cc3cccnc3)c3c2CCC3)cc1	?	·	-1.5%[46.1 µM]	·	-107.1*
CC(C)(C)c1ccc(COC(=O)Nc2ccc(F)cc2)cc1	11.6%	?	13.2%	9.1%	-24.0
COCc1nnc(NC(=O)c2cccc(NC(=O)c3ccccc3)c2)s1	-9.6%	?	-6.0%	9.5%	3.0
COc1ccc(CCN2C(=O)CSC2=Nc2ccc(C)cc2C)cc1OC	12.6µM*	?	?	?	-8.8
SMILES	FMDV antiviral	Marburg entry inh	LASV entry inh	HCV inh	HCMV inh
Cc1ccc(NC(=O)CC2SC(=O)NC2=O)cc1 (stereo not given)	-10.7%	7.6%	-1.9%	2.9%	9.7
CC(=O)N1CCC[C@H]1C(=O)N1CCc2c(cnc(C)c2CNC(=O)/C=C/c2cccs2)C1	5.9%	·	·	·	·
O=S(c1ccccc1O)S(=O)c1ccccc1O (stereo not given)	2.1%	2.2%[46.1 µM]	-24.1%[46.1 µM]	10µM*	-26.5
CC(=O)Nc1nonc1-c1nnc(SCC(=O)Nc2ccc(C)c(Cl)c2)n1C	-17.2%	2.5%[46.1 µM]	?	·	-5.7
CC1=C(C(=O)N(C(C)C)C(C)C)CC(CC(=O)NCCCCc2ccccc2)C(=O)N1CCCN1CCCC1=O (stereo not given)	-17.2%	·	·	·	-1.1
O=C(CSc1nc(C2CC2)nc2ccccc12)N1CCCCC1	-14.6%	?	-30.0%[46.1 µM]	-21.0%	-10.9
O=c1[nH]c(=O)n(-c2ccc(F)cc2)c2c1C(C(F)(F)F)(C(F)(F)F)N=C(c1ccc(F)cc1)N2	10µM*	?	?	12.6µM*	-99.4*
COc1ccc(OC)c(C2=CC(=O)C[C@H](c3ccc4c(c3)OCO4)C2)c1	-7.2%	·	·	?	-31.2
CCC1COCCS(=O)(=O)N1Cc1ccc(F)cc1 (stereo not given)	-4.3%	·	·	14.5%	-5.9
COc1ccc(NC(=O)c2cc3ccccc3cc2O)cc1	-1.1%	1.12µM*	-37.7%	?	47.7
Clc1ccc(-c2nc3ccc(Cl)cn3c2Cc2cccc(Cl)c2)cc1	34.2%	·	·	·	15.8
Cc1cc(NC(=O)CSc2nnc(CNC(=O)c3ccccc3)o2)no1	2.9%	0.1%	10.5%	15.8%	-0.4
Cc1ccc(S(=O)(=O)NC2=C(N3CCN(Cc4ccccc4)CC3)C(=O)c3ccccc3C2=O)cc1	-20.6%	-17.1%	11.4%	2.0%	-65.2*
CCOc1ccc(N(CC(=O)N2CCCCCC2)S(=O)(=O)c2ccc(C)cc2)cc1	30.1%	-50.1%	3.55µM*	11.5%	?
CC(=O)Nc1c(Cl)cc2c(c1Cl)C(=O)c1ccccc1-2	17.2%	-8.6%	?	11.2µM*	-38.6
COC(=O)Cc1[nH]nc2c1C(C1C=CCCC1)C(C#N)=C(N)O2 (stereo not given)	15.8µM*	-1.2%	3.0%	?	-7.9
COc1ccc(C(=O)NCC(c2ccco2)N2CCc3ccccc32)c(OC)c1 (stereo not given)	?	?	?	?	1.1
CCCCCOC(=O)C1C(c2ccccc2)C(C(=O)O)C1c1ccccc1 (stereo not given)	-22.6%	-1.5%	-23.6%	23.9%	-93.1*
C=CCC1(CC=C)CCCN1C(=O)c1cc(COc2ccc(C)nc2)on1	?	·	·	0.794µM*	-75.6*
O=[N+]([O-])c1cccnc1N1CCCCC1	9.3%	-2.5%	-4.6%	2.8%	18.2
Cc1c(C(=O)NCCc2ccccc2)oc2ccc(S(=O)(=O)N3CCOCC3)cc12	0.0%	17.6%	?	?	-18.6
O=C(Cn1cc(S(=O)(=O)Cc2cccc(Cl)c2)c2ccccc21)Nc1ccccc1Cl	0.0%	·	1.1%[46.1 µM]	·	0.0
CN(C)CCN(C(=O)c1cccs1)c1nc2cc3c(cc2s1)OCCO3	62.1%	-6.6%	3.2%	17.5%	132.7
CC(=O)c1sc(NC(=O)COc2ccccc2)nc1C	52.7%	9.5%[46.1 µM]	-16.2%	-12.7%	12.5
